From PubChem BioAssay AID492992 (Johns Hopkins Ion Channel Center, 2010) come the findings set out here.

About 2,100 (43%) of roughly 4,900 compounds were called active.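 Rule for the calls: active = thallium signal inhibited by more than 5 SD of the compound-free buffer control wells, on both duplicate plates; inactive = the rest.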 The set was probably picked from earlier hits. Only a sample is shown.

Chain of Potassium channel subfamily K member 9 (Homo sapiens) (Q9NPC2 whole entry, looked up): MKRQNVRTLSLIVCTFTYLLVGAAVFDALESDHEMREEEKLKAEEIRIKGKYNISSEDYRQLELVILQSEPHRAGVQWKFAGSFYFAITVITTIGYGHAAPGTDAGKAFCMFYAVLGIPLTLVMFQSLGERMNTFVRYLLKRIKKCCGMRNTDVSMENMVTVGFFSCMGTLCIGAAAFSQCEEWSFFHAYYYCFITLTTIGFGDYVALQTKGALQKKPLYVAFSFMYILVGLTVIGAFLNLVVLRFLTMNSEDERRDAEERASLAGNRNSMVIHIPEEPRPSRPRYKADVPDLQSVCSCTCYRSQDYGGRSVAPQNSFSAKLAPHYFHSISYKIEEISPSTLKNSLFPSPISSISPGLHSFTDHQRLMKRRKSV

This test concerns the target Potassium channel subfamily K member 9 (Homo sapiens) (UniProt Q9NPC2). Description: blockers of human TASK-3 (KCNK9) channel – HEK293 cells, thallium flux, duplicate, confirmation (AID 492992).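 For inhibition: 0% = assay buffer control wells without compound.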 Particulars: FluxOR thallium flux fluorescence, at 10 µM; active compounds read high.
By inhibition is commonly meant the drop in the measured response relative to a control, in per cent. As for `COc1ccc(OC)c(C(=O)c2coc3ccc(OC)cc23)c1`, the inhibition was 47% (active).

In the case of `O=C(NNc1ccccc1Cl)C(O)(c1cccc(C(F)(F)F)c1)c1cccc(C(F)(F)F)c1`, the inhibition was 44% (active). As for `c1ccc(C(c2ccccc2)N2CCN(Cc3nnnn3C3CCCCC3)CC2)cc1`, the inhibition was 34.5% (active). Consider `Cc1[nH][nH]c(=O)c1C(c1ccc(-c2ccc(Cl)cc2)o1)c1c(C)[nH][nH]c1=O`, for which the inhibition entry was “inactive”. For the compound `CCOc1ccc(C2c3[nH]c4ccccc4c3CCN2Cc2cccn2-c2ncccn2)cc1` (configuration not stated), the inhibition is 35% (active).

On to `CC1=NN(c2cccc(Cl)c2)C(=O)C12CC(C)=C(C)CS2` (configuration not stated), for which the inhibition is 45.5% (active).

Regarding `CCCSc1nc(NCc2ccco2)c2c3c(sc2n1)COC(C)(CC)C3` (configuration not stated), the inhibition was 40% (active).

On to `Cc1ccc(C2=Nc3c(ccc4ccccc34)C(c3ccncc3)=NN2)cc1`, for which the inhibition was 68.5% (active). Next, `CCN(CC)C(=O)CC1(c2ccccc2OC)CCOC(C(C)C)C1` (configuration not stated): 36.5% (active); `COc1cccc(CN(C)C(=O)CC23CC4CC(CC(C4)C2)C3)c1OC`: “inactive”; `CCOc1ccc(CN(Cc2ccco2)C(c2cccs2)c2nnnn2C(C)(C)C)cc1` (configuration not stated): 60.5% (active).

Consider `CCOC(=O)c1c(NC(=O)CSc2cn(CC)c3ccccc23)sc2c1CCC2`, for which the inhibition entry was “inactive”.

Turning to `COc1ccccc1/C=C/C=N/n1c(-c2ccc(Cl)cc2Cl)n[nH]c1=S`, the inhibition entry was “inactive”. Next, `Fc1cccc(Cl)c1CSc1ccc(-c2ccco2)nn1`: 67% (active). Consider `CCN(CC)S(=O)(=O)c1ccc(N(C)Cc2ccc(C(F)(F)F)cc2)nc1`, for which the inhibition entry is “inactive”. As for `CCC1=NN(C(=O)Cc2ccc([N+](=O)[O-])cc2)C(O)(c2ccc(Br)cc2)C1` (configuration not stated), the figure is 65% (active); as for `Cc1ccnc(N2CCN(C(=O)CSc3nc4ccccc4nc3N3CCCCC3)CC2)c1`, “inactive”. As for `O=S(=O)(c1ccc(F)cc1)N1CCN(Cc2ccccc2C(F)(F)F)CC1`, the entry is “inactive”; as for `C=CCc1cc(S(=O)(=O)c2ccc(O)c(CC=C)c2)ccc1O`, 69% (active); as for `CCCCN(CC)C(=O)C1CCCN(S(=O)(=O)c2cccc3nsnc23)C1` (configuration not stated), “inactive”. As for `CC(C)(C)C1CCC(C(=O)NCC(c2cccs2)N2CCOCC2)CC1` (configuration not stated), the entry is “inactive”.

Consider `CCOC(=O)c1c(NC(=O)CCCN2CCOCC2)sc2c1CC(C)(C)OC2`, for which the inhibition entry was “inactive”. As for `COc1ccc(NC(=O)CN(C)CC(=O)Nc2cccc(C(F)(F)F)c2)cc1`, the figure is 44.5% (active); as for `Cc1onc(-c2ccc(Cl)cc2)c1-c1ccnn1S(=O)(=O)c1ccc(Cl)cc1`, “inactive”; as for `CCOc1ccc2[nH]c(=O)c(CN(Cc3nnnn3CCc3ccccc3)CC3CCCO3)cc2c1` (configuration not stated), 32% (active). In the case of `O=C(Nc1nnc(SCc2ccc(Cl)cc2Cl)s1)C1COc2ccccc2O1` (configuration not stated), the inhibition entry was “inactive”. As for `COc1cccc2cc(C(C)N(CCCN3CCOCC3)C(=O)Nc3ccc(Cl)cc3)oc12` (configuration not stated), the figure is 42.5% (active); as for `O=C(NCCCc1ccccc1)c1cc(COc2c(F)cccc2F)on1`, “inactive”; as for `CCCOc1ccc2c3c(c(=O)oc2c1OCCC)CCC3`, 66.5% (active). As for `Cn1nc(-c2ccccc2)c(CSc2cccc(Cl)c2)c1Cl`, the figure is 34.5% (active); as for `O=C(Nc1ccc2c(c1)CCC2)c1cccc(S(=O)(=O)Nc2ccccc2Cl)c1`, “inactive”. As for `O=C(CNCCC1=CCCCC1)Nc1ccccc1N1CCCCCC1`, the inhibition was 51.5% (active). For `CCOC(=O)N/N=C/c1cn(Cc2ccccc2Cl)c2ccccc12`, the inhibition entry is “inactive”. As for `O=C(NC1Cc2ccccc2C1)c1cc(COc2cccc(C(F)(F)F)c2)on1`, the entry is “inactive”; as for `CCOC(=O)CSc1nc2c(sc(=S)n2CCc2ccccc2)c(=O)n1Cc1ccco1`, 29.5% (active). `COc1cc(NC(=S)NCCSc2ccc(C)cc2)cc(OC)c1`: the inhibition is 27% (active). As for `Fc1ccc(Cn2nnnc2C(c2cccs2)N2CCCCCC2)cc1` (configuration not stated), the figure is 49% (active). Next, `CCCC(=O)n1nc(NCc2ccc(OC)cc2)nc1NCc1ccc(OC)cc1`: “inactive”; `COc1ccc(/C=C2\CCc3ccccc3C2=O)c(OC)c1OC`: “inactive”; `CC1(C)CC(=O)CC2(C1)NCC(c1ccccc1Cl)c1c2[nH]c2ccccc12` (configuration not stated): 66.5% (active). Regarding `Cc1cccc(N2CCN(C(=O)c3cccc(S(=O)(=O)N4CCc5ccccc5C4)c3)CC2C)c1` (configuration not stated), the inhibition entry was “inactive”.

For `COc1cc(Cl)c(C)cc1NC(=O)CSc1nnc(-c2ccco2)n1CC(C)C`, the inhibition was 41.5% (active). As for `Oc1ccc(/C=N/Nc2nc(-c3ccccc3F)nc3ccccc23)c(O)c1`, the entry is “inactive”.

For `CCOC(=O)c1cc2sccc2n1Cc1ccc(C#N)cc1`, the inhibition was 65% (active).

Regarding `O=C(Nc1ccc(Cl)c(Cl)c1)N1CC=C(c2ccccc2)CC1`, the inhibition was 30% (active). As for `Cc1ccccc1N1CCN(Cc2nc(Cc3ccccc3F)no2)CC1`, the entry is “inactive”; as for `O=S(=O)(Nc1cccc(Oc2ccc(Cl)cc2)n1)c1ccc(F)cc1`, “inactive”. For the compound `CC1CCN(C(=S)c2ccc(-c3ccc(Cl)cc3Cl)o2)CC1`, the inhibition result was “inactive”. As for `O=C(/C=C/NNC(=O)c1cccc(Br)c1)c1ccccc1`, the figure is 60% (active); as for `Cc1ccc(S(=O)(=O)N2CCN(C(=O)COC(=O)c3c(C)cc(C)cc3C)CC2)c(C)c1`, “inactive”; as for `CCOc1ccccc1NC(=O)C1CCCN(S(=O)(=O)c2ccccc2)C1` (configuration not stated), “inactive”. For the compound `CN(C)c1ccc(C(CNC(=O)c2ccc(F)cc2)c2c[nH]c3ccccc23)cc1` (configuration not stated), the inhibition entry was “inactive”. For the compound `CCCCN(Cc1ccccc1)C(=O)C1CCN(Cc2sccc2C)CC1`, the inhibition entry was “inactive”. With `COc1ccc(C(=O)C2CCCN(Cc3ccc4nonc4c3)C2)c(C)c1` (configuration not stated), the inhibition entry is “inactive”.

`Cc1ccc(-c2csc(NCCc3nc4cc(Cl)c(Cl)cc4n3CCOCCO)n2)cc1`: the inhibition was 54% (active). As for `O=C(C[C@H]1C(=O)N(c2ccc(F)c(F)c2)C[C@@H]1Cc1ccccc1)Nc1ccccc1`, the inhibition is 39% (active). As for `COc1ccc(OC)c(-c2csc(-c3cccs3)n2)c1`, the entry is “inactive”. Next, `CCOC(=O)N1CCN(C(=O)COc2ccc3oc4c(c3c2)CCCC4)CC1`: “inactive”; `COC(=O)c1cccc(C(=O)N2CCCC(Nc3ccc4c(c3)OCCO4)C2)c1` (configuration not stated): “inactive”; `CCCCn1ccnc1C(=O)c1cccc(S(=O)(=O)N2c3ccccc3CC2C)c1` (configuration not stated): 62% (active). With `COc1ccc(C(CCN(Cc2ccc(OC)c(OC)c2)C(=O)CCl)c2ccccc2)cc1` (configuration not stated), the inhibition was 36% (active). Next, `COc1cccc(-c2cc3nc4c(c(N5CCC6(CC5)OCCO6)n3n2)CCCC4)c1`: “inactive”.
